# Measurements reported in PubChem BioAssay AID431 (Sanford-Burnham Center for Chemical Genomics, 2006).
# Out of some 63,000 compounds screened, about 1,100 (1.7%) were called active.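 The calls were made as follows: active = compounds whose percent cytotoxicity in the single-dose primary screen, scaled between solvent and toxic-drug controls, exceeds 50; inactive = the rest.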 What follows is part of a selection rich in actives, with near analogues and random picks from the rest. Potency and affinity values are given separately.
# Assay: viability loss of HPDE-C7K cells – cell-based, fluorescence, HTS, primary screen (AID 431);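 also: 0% = DMSO solvent wells and 100% = doxorubicin-treated wells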
# Conditions: HPDE-C7K KRASV12 cells, Alamar Blue viability, 48 h; at 10 µM; hits give high values
row,SMILES,cytotoxicity
1,c1ccc(-c2ccc(-c3ccccn3)nn2)nc1,7.3% (inactive)
2,O=C(c1ccc(F)cc1)N(Cc1ccccc1)C1CCS(=O)(=O)C1 (configuration not stated),-7.8% (inactive)
3,COCCNC(=O)c1cc2cc(Br)cc(OC)c2oc1=O,0.9% (inactive)
4,COc1cc(/C=C/C2=NC(=O)C(C)(C)O2)ccc1O,32.6% (inactive)
5,CCCc1cc(=O)[nH]c(SCC(=O)c2cc(C)n(CCOC)c2C)n1,1.9% (inactive)
6,CCn1c(=O)c(C(=O)Nc2cccnc2)c(O)c2ccccc21,11.7% (inactive)
7,O=C1c2cccnc2C(O)N1Cc1cccs1 (configuration not stated),-24.1% (inactive)
8,COC(=O)c1ccc(OCC(=O)c2ccc(O)cc2O)cc1,0.1% (inactive)
9,COc1ccccc1C1c2c(oc3ccc(Cl)cc3c2=O)C(=O)N1c1cc(C)on1 (configuration not stated),-23.6% (inactive)
10,COc1ccc(OC)c(Nc2nc(-c3ccc(O)c(O)c3)cs2)c1,59.5% (active)
11,Cc1nc2ccc(NC(=O)N3CCOCC3)cc2s1,-19.1% (inactive)
12,O=C(Cc1cn2ccsc2n1)NCc1ccccc1,-14.8% (inactive)
13,Cc1c(NC(=O)Nc2ccc(Cl)cc2)c(=O)n(-c2ccccc2)n1C,-17% (inactive)
14,C=CCn1c(COc2ccccc2)nnc1SCC(=O)Nc1ccc(S(N)(=O)=O)cc1,-13.8% (inactive)
15,CN(C)c1ccc(C(=O)Nc2nnc(-c3ccc(Cl)cc3)o2)cc1,17.7% (inactive)
16,COc1ccc(CCN(Cc2cc3cc4c(cc3[nH]c2=O)OCO4)C(C)=O)cc1OC,-1.5% (inactive)
17,Oc1ccc2oc3c(c2c1/C=N/n1cnnc1)CCCC3,-21.1% (inactive)
18,c1ccc(-c2nc3ccccc3nc2-c2ccccn2)nc1,13.9% (inactive)
19,CC(=O)Oc1ccc2cc(-c3nc4ccccc4n3C)c(=O)oc2c1,-1.4% (inactive)
20,CC(C)(C)NC(=O)CSc1nsc(SCC(=O)NC(C)(C)C)c1C#N,11.8% (inactive)
21,Cc1cnc(C(=O)Nc2ccccc2C(=O)N2CCOCC2)cn1,1.7% (inactive)
22,O=C1CC(c2cccs2)c2cc3c(cc2N1)OCCO3 (configuration not stated),2.9% (inactive)
23,COCC(=O)Nc1sc2c(c1C(=O)OC)CCCC2,-0.8% (inactive)
24,Cn1c(-c2ccc3c(c2)OCO3)cnc1N,8.4% (inactive)
25,Cc1cc(=O)n2[nH]c(C)c(-c3ccccc3)c2n1,-7% (inactive)

row,SMILES,cytotoxicity
1,CCOc1ccccc1NC(=O)C1CCCN(S(=O)(=O)c2cccc3cccnc23)C1 (configuration not stated),26.1% (inactive)
2,COCCNS(=O)(=O)c1ccc2c(c1)C(=O)c1cc(S(=O)(=O)NCCOC)ccc1-2,-5.8% (inactive)
3,CC(C)Cc1nc(N2CCN(C(=O)C(C)C)CC2)c(C#N)c2c1CCC2,-14.5% (inactive)
4,COc1ccc(CCN2C(=O)c3[nH]nc(-c4ccccc4O)c3C2c2cccc(O)c2)cc1OC (configuration not stated),63.4% (active)
5,COc1ccc(N2CCN(CCCNC(=O)CCCn3c(=O)[nH]c4ccsc4c3=O)CC2)cc1,10.4% (inactive)
6,O=C(Nc1ccc(-c2nc3ncccc3o2)cc1)c1ccco1,-8.5% (inactive)
7,COc1ccc(OC)c(C2C=C(c3ccc(C)c(C)c3)Nc3nnnn32)c1 (configuration not stated),6% (inactive)
8,Cn1c(=O)oc2cc(S(=O)(=O)NCCC(=O)NCCc3ccccc3)ccc21,0.1% (inactive)
9,COCCn1cnc2c(c1=O)c1nc3ccccc3nc1n2/N=C/c1cccc(OC)c1OC,9.4% (inactive)
10,c1ccc(CN2CCN(c3ncnc4c3[nH]c3ccccc34)CC2)cc1,119% (active)
11,c1cnc(NCCNc2ncccn2)nc1,-5.3% (inactive)
12,CCOc1ccc(-c2[nH]ncc2Oc2ccccc2OCC)c(O)c1,55.7% (active)
13,COc1ccc(N=c2oc3cc(O)ccc3cc2C(=O)NCC2CCCO2)c(OC)c1 (configuration not stated),53.8% (active)
14,CCOC(=O)c1ccccc1NC(=O)Cn1c(-c2nonc2N)nc2ccccc21,58.5% (active)
15,N#Cc1ccc(NC(=O)c2cc3cc4c5c(c3oc2=N)CCCN5CCC4)cc1,12.7% (inactive)
16,CC(=O)C1=C(C)NC(SCC(=O)c2ccc(Cl)cc2Cl)=C(C#N)C1c1ccco1 (configuration not stated),40.7% (inactive)
17,COc1ccc(N2CCN(Cc3nc(N)nc(Nc4ccc(C)c(Cl)c4)n3)CC2)cc1,19.1% (inactive)
18,COCCn1c(-c2ccc(Cl)cc2)cnc1SCC(=O)NCc1cccs1,-6.5% (inactive)
19,COc1cc2[nH]c(=O)n(CCCCCC(=O)N3CCN(c4ccccc4)CC3)c(=O)c2cc1OC,15.8% (inactive)
20,CCc1nnc(NC(=O)CSc2nnc(-c3ccccc3O)n2-c2ccc(C)cc2)s1,-7.5% (inactive)
21,CCN1C(=O)c2cccc3c(NC(=O)c4cccc(N5C(=O)CCC5=O)c4)ccc1c23,-10.7% (inactive)
22,Cc1ccc(S(=O)(=O)C(C#N)c2nc3ccccc3nc2N2CCCCC2)cc1 (configuration not stated),0.6% (inactive)
23,O=C(Nc1cccc(Cl)c1N1CCCC1)c1ccc(Br)o1,93% (active)
24,NC(=O)C1CCN(C(=O)CN(c2cccc(C(F)(F)F)c2)S(=O)(=O)c2ccccc2)CC1,-1.4% (inactive)
25,COc1ccc(C(=O)CSC2=C(C#N)C3(CCCCC3)C(C#N)=C(N)N2)cc1,30.1% (inactive)

row,SMILES,cytotoxicity
1,O=C(NCc1ccco1)c1cc(-c2ccncc2)nc2ccccc12,-8.1% (inactive)
2,CCN(CCNC(=O)C1CCN(S(C)(=O)=O)CC1)c1ccccc1,-4.7% (inactive)
3,Cc1ccc(C)c(N(CC(=O)NCc2ccc3c(c2)OCO3)C(=O)CCC(=O)Nc2ccccn2)c1,-28% (inactive)
4,Cc1ccc(CNC(=O)C2CCN(S(=O)(=O)c3cccs3)CC2)o1,-10.5% (inactive)
5,CCCCn1c(NC(=O)c2ccc(F)cc2)c(C#N)c2nc3ccccc3nc21,87.7% (active)
6,CCOc1ccccc1NC(=O)N1C2CCCC1CC(NC(=O)C1CC1)C2 (configuration not stated),-3.2% (inactive)
7,O=C(Cn1cnc2c(nnn2Cc2ccc(Cl)cc2)c1=O)NCC1CCCO1 (configuration not stated),-3.4% (inactive)
8,O=C(c1ccco1)[C@@H]1[C@@H]2C(=O)N(c3ccc(F)cc3)C(=O)[C@@H]2C2c3ccccc3C=CN21 (some centres not stated),6.6% (inactive)
9,COc1ccc(CCNC(=O)C2CCN(S(=O)(=O)c3cc(OC)ccc3OC)CC2)cc1,2.3% (inactive)
10,CCOC(=O)c1ccc(-n2[nH]c(-c3ccccc3)cc2=O)cc1,58.5% (active)
11,CCn1c(=N)n(CC(O)COc2cccc(C)c2)c2ccccc21 (configuration not stated),23.6% (inactive)
12,CCOC(=O)N1CCC(NC(=O)c2csc3c2CCCC3)CC1,-1.5% (inactive)
13,Cn1c(=O)[nH]c(=O)c2c1nc(Sc1ncccn1)n2CCCc1ccccc1,3.9% (inactive)
14,CCC(CC)C(=O)Nc1ccccc1NC(C)=O,-16% (inactive)
15,CCOc1cc2nc(-c3ccc(OC)c(OC)c3)nc(N3CCOCC3)c2cc1OC,74.8% (active)
16,COC(=O)c1cc(=O)n(Cc2ccco2)c(=Nc2ccc(F)c(Cl)c2)s1,26.9% (inactive)
17,Cc1nc(Sc2nnnn2-c2ccccc2)c(C#N)c(C)c1C,-8% (inactive)
18,COC(=O)COc1cccc(NC(=O)c2ccccc2)c1,-1.5% (inactive)
19,O=C(Nc1ccc(Nc2ccccc2)cc1)c1ccco1,66.8% (active)
20,COc1ccc(C2=[N+]([O-])C(C)(C)N(O)C2(C)C)cc1,-22% (inactive)
21,O=C(Nc1nnc(C2CC2)o1)c1ccc(S(=O)(=O)N2CCCc3ccccc32)cc1,60.6% (active)
22,CC1(C)Cc2ccccc2-c2nc(NCCCO)n(-c3ccccc3)c(=O)c21,12.6% (inactive)
23,COc1cc(NC(=O)c2ccc(COc3ccccc3Br)o2)cc(OC)c1OC,68.9% (active)
24,COc1ccc(N2CSC3=C(C#N)C(c4ccc(OC)c(OC)c4)CC(=O)N3C2)c(OC)c1 (configuration not stated),-12% (inactive)
25,CN(C)S(=O)(=O)c1ccc(C(=O)Nc2ccc(Cl)cc2)cc1,1.5% (inactive)

row,SMILES,cytotoxicity
1,CCCCN(CC)S(=O)(=O)c1ccc(C(=O)Nc2nnc(-c3cccs3)o2)cc1,52.7% (active)
2,Cc1ccc(C(CC(=O)N2CCCC2)c2ccccc2)c(O)c1C (configuration not stated),-9.2% (inactive)
3,Cc1nn(C)c(C)c1S(=O)(=O)N1CCCC(C(=O)NC2CCCCC2)C1 (configuration not stated),-4.9% (inactive)
4,O=C(O)CCC(=O)c1ccc2c(c1)OCCO2,1.9% (inactive)
5,COc1cccc(C(=O)/C=C/Nc2cc(C)ccc2O)c1,69.1% (active)
6,O=C(Nc1ccc2oc(Cc3ccc(Cl)cc3)nc2c1)c1cccnc1,58.3% (active)
7,Cc1ccc2nc(NCc3ccco3)c(C=NCc3ccco3)c(=O)n2c1,-7.1% (inactive)
8,O=C(O)c1ccc2c3c(ncnc13)-c1ccccc1C2=O,75.9% (active)
9,c1cncc(-c2nc(NCc3ccco3)c3ccccc3n2)c1,10.1% (inactive)
10,CN(CCOC(=O)c1ccc2c(c1)OCCO2)Cc1ccccc1,-8% (inactive)
11,CCOC(=O)c1cccc(C(=O)OCC)n1,-5.9% (inactive)
12,Clc1ccc(Cn2ncc3c(NCc4ccco4)ncnc32)c(Cl)c1,60.9% (active)
13,O=C(Nc1nccs1)c1nc(-c2ccccc2)n(-c2ccccc2)n1,76.3% (active)
14,O=C(CCC1CCCC1)Nc1ccon1,-5.5% (inactive)
15,COc1ccc(NS(=O)(=O)c2cc(C)ccc2NC(=O)c2cc(C)oc2C)cc1,69.4% (active)
16,COc1ccccc1NC(=O)CN1CCN(CC(=O)Nc2ccc(F)cc2)CC1,11.3% (inactive)
17,O=C(OC(C(=O)NCC1CCCO1)c1ccc(F)cc1)c1ccco1 (configuration not stated),-12.4% (inactive)
18,CCC(=O)Nc1ccc(OC)cc1OC,-5.2% (inactive)
19,CCN(CCCNC(=O)c1[nH]c(C)c(C(C)=O)c1C)c1ccccc1,11.4% (inactive)
20,CN(c1ccccc1C(=O)NCc1ccco1)S(C)(=O)=O,3.4% (inactive)
21,CCOC(=O)C1=C(N)n2c(s/c(=C\c3cccnc3)c2=O)=C(C(=O)OC)C1c1cccnc1 (configuration not stated),-15.5% (inactive)
22,O=C(CN1CCN(c2ccccn2)CC1)N1c2ccccc2Sc2ccc(C(F)(F)F)cc21,17% (inactive)
